Laboratory results from PubChem BioAssay.
A number with no mark means an inactive call. How the calls were made is not given here.

These molecules were tested against Pantothenate synthetase (Mycobacterium tuberculosis (strain ATCC 25618 / H37Rv)) (UniProt P9WIL5) (assay: Coupled enzyme confirmation of inhibitors against recombinant Mtb PanC (AID 375;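 further: 0% = full reaction with vehicle and 100% = no enzyme background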)). Conditions: coupled enzyme assay; at 10 µM, hits give high values.
Chain of Pantothenate synthetase (Mycobacterium tuberculosis (strain ATCC 25618 / H37Rv)) (P9WIL5 whole entry, looked up): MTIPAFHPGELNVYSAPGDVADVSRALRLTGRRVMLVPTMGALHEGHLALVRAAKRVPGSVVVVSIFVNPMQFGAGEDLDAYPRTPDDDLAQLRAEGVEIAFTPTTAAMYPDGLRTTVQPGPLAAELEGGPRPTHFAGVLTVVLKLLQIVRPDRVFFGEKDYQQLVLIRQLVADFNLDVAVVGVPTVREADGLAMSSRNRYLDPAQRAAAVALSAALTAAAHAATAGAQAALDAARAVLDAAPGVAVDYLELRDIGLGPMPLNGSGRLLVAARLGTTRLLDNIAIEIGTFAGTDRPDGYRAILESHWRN

O=c1[nH]c(=O)n([C@H]2C[C@H](O)[C@@H](CO)O2)cc1F and CC(=O)OC[C@H]1O[C@@H](n2ncc(=O)[nH]c2=O)[C@H](OC(C)=O)[C@@H]1OC(C)=O are the same in inhibition: 0% for the first, 0% for the second.

Going from Cc1ccc(N2C(=O)c3ccccc3C2Nc2cccnc2)nc1 (centres undefined) to Cc1nc(/N=C(\N)Nc2ccccc2)nc2ccccc12, the inhibition falls from 1% to 0%.

Compared with CN(C)CCCN1c2ccccc2Sc2ccc(C(F)(F)F)cc21, COC(=O)c1[nH]c2ccc(C)cc2c1NC(=O)CN1CCCc2ccccc21 is higher in inhibition: 0% for the first, 3% for the second.

Compared with CCC(=O)N1CCN(c2nc(-c3ccccc3)c3c(c2C#N)CCCC3)CC1, CC(C)C(=O)N1CCN(c2nc(-c3ccccc3)c3c(c2C#N)CCCC3)CC1 is lower in inhibition: 4% for the first, 0% for the second.

Going from CCN(CC)S(=O)(=O)c1ccc(Cl)c(C(=O)OC)c1 to COc1ccc(NC(=O)C(C)NS(=O)(=O)c2ccccc2)cc1Cl (centres undefined), the inhibition rises from 8% to 10%.

CCN(CC)CCN1C(=O)C(=O)/C(=C(/O)c2c(C)[nH]c(C(=O)OC)c2C)C1c1ccccc1OC (centres undefined) and CCOC(=O)c1cccc(NC(=O)CS(=O)(=O)Cc2nc(-c3cccc(OC)c3)oc2C)c1 are the same in inhibition: 0% for the first, 0% for the second.

First: CS(=O)(=O)Nc1ccc([N+](=O)[O-])cc1Oc1ccccc1
Second: O=C(c1ccccc1)c1ccncc1
The inhibition of the first is lower: 0% for the first, 10% for the second.

First: CCCCc1ccc(NC(=O)COCC)cc1
Second: Cc1cc(OCC(=O)NCCO)cc(C)c1Cl
The inhibition of the first is lower: 0% for the first, 3% for the second.

O=C(Cn1c(=O)n(Cc2ccc3c(c2)OCO3)c(=O)c2ccccc21)N1CCCc2ccccc21 and CCOC(=O)c1ccccc1NC(=O)Cn1cnc2c(cnn2-c2ccc(OC)cc2)c1=O are the same in inhibition: 0% for the first, 0% for the second.

Compared with COc1ccc(C(=O)NCc2nc3ccccc3[nH]2)cc1OC, COc1ccc(C2CC(C(F)(F)F)n3ncc(C(=O)NCc4cccnc4)c3N2)cc1OC (centres undefined) is lower in inhibition: 5% for the first, 0% for the second.

Going from Cc1oc(-c2ccccc2Cl)nc1CSCC(=O)N1CCCC1 to Cc1oc(-c2ccc(Cl)cc2)nc1CS(=O)CC(=O)NCCCN(C)C1CCCCC1 (centres undefined), the inhibition falls from 1% to 0%.

Compared with Cc1ccc(S(=O)(=O)N2CCOCC2)cc1C(=O)Nc1ccc(-c2cn3ccsc3n2)cc1, COc1ccc(C(=O)Oc2c(CN3CCOCC3)cc(Cl)c3cccnc23)cc1OC is lower in inhibition: 3% for the first, 0% for the second.

CC(=O)c1c(OC(=O)c2ccco2)c2ccccc2n1C and Cc1cccc(-n2c(O)c(C=Nc3ccccc3N)c(=O)[nH]c2=O)c1 are the same in inhibition: 0% for the first, 0% for the second.

First: CC1CCCN(C(=O)C23CCC(C)(C(=O)C2)C3(C)C)C1 (centres undefined)
Second: CC1=C(C(=O)NC2CCC(C)CC2)C2(CCC(C)CC2)OC1=O (centres undefined)
The inhibition of the first is lower: 0% for the first, 2% for the second.

Going from CCc1nnc(NC(=O)CSc2nnc(-c3cc4ccccc4cc3O)n2CC)s1 to COc1ccc(-c2nnc3sc(C(C)N4C(=O)c5ccccc5C4=O)nn23)cc1 (centres undefined), the inhibition falls from 6% to 0%.

Compared with Cc1sc2c(c1C)CN(C1CC(C)(C)NC(C)(C)C1)CN2C(=O)c1ccco1, Cc1ccc(C)c(C(=O)NC2CC(C)(C)NC(C)(C)C2)c1 is lower in inhibition: 7% for the first, 0% for the second.

Going from COCc1cc(C)nc(SCC(=O)Nc2cccc(C)c2C)c1C#N to COC(=O)c1ccc2c(c1)nc(C)n2CCO, the inhibition falls from 5% to 0%.

First: COC(=O)c1c(C#N)c(N)nc2c1CCC2
Second: COc1cc2nc(N3CCN(C(=O)C4CCCO4)CC3)nc(N)c2cc1OC (centres undefined)
The inhibition of the first is higher: 7% for the first, 0% for the second.

Going from CSc1nnc(-c2cnccn2)n1C to Cc1ccc(C2c3c(oc4ccccc4c3=O)C(=O)N2c2nnc(C(C)C)s2)o1 (centres undefined), the inhibition rises from 0% to 7%.

CCOC(=O)N1CCN(c2c(N3CCN(c4ccccc4OC)CC3)c(=O)c2=O)CC1 was tested, and the inhibition was 0%.
